Rows were chosen to be rich in hits. Some 2.4% of all compounds tested hit in one or more screens of this group.
FEN1 inh-1 = blocks human flap endonuclease 1 | P39748 | Recombinant FEN1 flap cleavage, fluorescence, 15 min | Potency, µM (series often up to 114 µM), inactives show at the highest dose activity change, negative = inhibition, hits mostly inhibitors | 390,000 compounds, 0.35% hits | AID 588795; also: % is scaled to controls: 0 for no effect and ±100 for the full control effect; nearly all actives have a fitted effect of over 65% in size
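Potency values derive from four-parameter Hill fits of normalized qHTS data. The reaction used 10 nM FEN1 preincubated 15 min at room temperature with compound, then 50 nM DNA substrate, read at 0 and 15 min.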
Pol kappa inh-1 = blocks human DNA polymerase kappa activity; purified Pol kappa, fluorescent DNA synthesis assay, 10 min; AID 588579; Q9UBT6; 400,000 compounds, 0.53% hits; Potency, µM (titrated, usually from 107 µM), inactives show at the top dose activity, negative = inhibition, hits mostly inhibitors; also: % is scaled to controls: 0 for no effect and ±100 for the full control effect
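Kinetic fluorescence readout at 0 and 10 min followed reaction start with substrate at 50 nM final. Beforehand, enzyme (10 nM Pol kappa) stood 15 min with compound at room temperature; buffer-only wells were negative controls.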
Pol iota inh = blocks human DNA polymerase iota activity. AID 588590. Q9UNA4. Potency, µM (top dose mostly 115 µM), inactives show at the top dose activity, negative = inhibition, hits mostly inhibitors. 390,000 compounds, 1% hits. Pol iota fluorescent replication assay, 10 min
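Pol iota at 10 nM preincubated 15 min with compounds at room temperature; reaction started with fluorescent substrate, 50 nM final. Fluorescence read kinetically at 0 and 10 min; buffer-only wells as negative control.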
POLB inh = DNA polymerase beta (human) inhibition | P06746 | Pol beta primer extension/strand displacement, fluorescence kinetic | Potency, µM (titrated, usually from 114 µM), for the others: top-dose activity change, negative = inhibition, usual class: inhibitors | 340,000 compounds, 1.3% hits | AID 485314; also: % is scaled to controls: 0 for no effect and ±100 for the full control effect
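Reaction started by 50 nM substrate onto compound-treated Pol beta (10 nM, 15 min preincubation, room temperature); plates read at 0 min and 10 min. Normalized concentration-effect data fitted by four-parameter Hill equation.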
WRN helicase inh-1 = inhibitors of human WRN helicase | Q14191 | WRN helicase unwinding, fluorescent forked duplex, kinetic | Potency, µM (top dose mostly 114 µM), for the others: at the highest dose activity change, negative = inhibition, usual class: inhibitors | 360,000 compounds, 0.46% hits | AID 651768; also: % is scaled to controls: 0 for no effect and ±100 for the full control effect; nearly all actives have a fitted effect of over 55% in size
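Kinetic fluorescence helicase assay: unwinding of a quenched forked DNA duplex (100 nM final) with 2 mM ATP final raises red fluorescence (525/598 nm). Compounds sat 15 min at room temperature with 20 nM WRN beforehand.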
Pol eta inh-1 = blocks human DNA polymerase eta activity | AID 588591 | Potency, µM (doses to about 114 µM), inactives show at the highest dose activity change, negative = inhibition, most hits filed as inhibitors | 390,000 compounds, 1.2% hits | recombinant Pol eta, fluorescent DNA replication assay | Q9Y253; also: % is scaled to controls: 0 for no effect and ±100 for the full control effect
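Pol eta at 10 nM preincubated with compounds 15 min at room temperature; reaction started with fluorescent substrate (50 nM final) and read kinetically at 0 and 10 min.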
PGK validate = TbPGK inhibition, hit validation | shares compounds with Pol kappa inh-1 | 500 compounds, 79% hits | Potency, µM (top dose mostly 57.5 µM), for inactives: at the highest dose activity change, negative = inhibition, most hits filed as inhibitors | TbPGK coupled GAPDH assay, Kinase-Glo luminescence; also: % is scaled to controls: 0 for no effect and ±100 for the full control effect; nearly all actives have a fitted effect of over 65% in size
Target sequence (P07378 whole entry, looked up): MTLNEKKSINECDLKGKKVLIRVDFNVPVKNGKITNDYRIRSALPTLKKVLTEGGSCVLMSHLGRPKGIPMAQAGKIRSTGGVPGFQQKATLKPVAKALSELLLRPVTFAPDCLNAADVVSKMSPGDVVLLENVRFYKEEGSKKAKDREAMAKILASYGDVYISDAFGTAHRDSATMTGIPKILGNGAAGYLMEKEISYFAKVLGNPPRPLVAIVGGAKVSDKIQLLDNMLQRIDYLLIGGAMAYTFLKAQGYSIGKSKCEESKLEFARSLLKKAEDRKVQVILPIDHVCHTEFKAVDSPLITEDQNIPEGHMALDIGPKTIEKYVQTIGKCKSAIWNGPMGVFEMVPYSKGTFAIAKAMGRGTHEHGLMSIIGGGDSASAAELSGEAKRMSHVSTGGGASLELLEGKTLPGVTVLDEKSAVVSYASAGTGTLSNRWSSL
Pol iota confirm = Human Pol iota inhibitor confirmatory assay; shares compounds with Pol kappa inh-1; Pol iota primer extension, TAMRA/BHQ fluorescence; Potency, µM, hits mostly inhibitors; 1,500 compounds, 77% hits; AID 720496
Pol kappa inh-2 = confirmation of human DNA polymerase kappa inhibitors; shares compounds with Pol eta inh-1; purified Pol-kappa, fluorescent strand-displacement substrate; Potency, µM, hits mostly inhibitors; 920 compounds, 76% hits
Pol eta inh-2 = Pol eta (human) inhibition, cherry-pick confirmation; Pol eta primer extension, TAMRA/BHQ fluorescence, 10 min; AID 720502; Potency, µM, most hits filed as inhibitors; 2,600 compounds, 64% hits; shares compounds with Pol eta inh-1
FEN1 inh-2 = confirmation of human FEN1 inhibitors; Potency, µM, usual class: inhibitors; 880 compounds, 79% hits; FEN1 flap cleavage, TAMRA/BHQ2 fluorogenic DNA substrate; shares compounds with FEN1 inh-1; AID 720498; also: nearly all actives have a fitted effect of over 60% in size
WRN helicase inh-2 = confirmation of human WRN helicase inhibitors; Potency, µM (series often up to 57.1 µM), without a hit: at the top dose activity, negative = inhibition, usual class: inhibitors; shares compounds with WRN helicase inh-1; WRN helicase DNA unwinding, fluorescence kinetic; 610 compounds, 63% hits; also: nearly all actives have a fitted effect of over 65% in size
TO displacement = DNA binding via thiazole orange displacement; shares compounds with WRN helicase inh-1; thiazole orange DNA binding displacement, fluorescence; 610 compounds, 10% hits; Potency, µM (titrated, usually from 57.1 µM), inactives show at the highest dose activity change, negative = inhibition, usual class: inhibitors;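 also: drop in dye fluorescence marks compound binding to DNA; % is scaled to controls: 0 for no effect and ±100 for the full control effect; nearly all actives have a fitted effect of over 60% in size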
BLM counter = counter-screen for WRN helicase inhibitors: human BLM helicase inhibition; shares compounds with WRN helicase inh-1; Recombinant BLM helicase DNA unwinding, red fluorescence; Potency, µM (titrated, usually from 57.1 µM), for the others: at the top dose activity change, negative = inhibition, usual class: inhibitors; 610 compounds, 60% hits; AID 720503; also: nearly all actives have a fitted effect of over 60% in size
* hit, by the source's call; i = inactive; ? = inconclusive; . = not tested or not shown; ! = not active in a repeat; [ ] = dose if it differs, or a comment. Calls follow the shape of the dose curve; as a rule, active = well fitted curve in the direction sought with a large enough effect; inconclusive = small, poorly fitted or top-dose-only effect, or another doubt; inactive = no such curve, though single readings can be large; an effect the other way counts as inactive or inconclusive. Potency is read from the fitted curve at half-maximal effect.

SMILES	FEN1 inh-1	Pol kappa inh-1	Pol iota inh	POLB inh	WRN helicase inh-1	Pol eta inh-1	Pol iota confirm	Pol eta inh-2	WRN helicase inh-2	TO displacement	BLM counter	others
O=C(O)c1cc(N2N=C(C(F)(F)F)/C(=C/C=C/c3ccco3)C2=O)ccc1Cl	3.2µM*	1.1µM*	1.1µM*	0.63µM*	0.84µM*	-99%	0.75*	0.67*	1.4µM*	-14%	0.61µM*	PGK validate=0.58µM*;Pol kappa inh-2=0.12*;FEN1 inh-2=3.8*
CC1=NOC(=O)/C1=C\c1ccc(-c2ccc(Cl)c(C(=O)O)c2)o1	?	35µM*	11µM*	14µM*	35µM*	4.5µM*	42*	21*	19µM*	-16%	27µM*
Cc1cccc(NC(=O)CN2C(=O)S/C(=C\c3ccc(O)c([N+](=O)[O-])c3)C2=O)c1	-1%	-15%	-8%	?	?	?	.	.	.	.	.
C[C@@H]1[C@H](c2ccccc2)OCCS(=O)(=O)N1Cc1ccc(F)cc1	-18%	-10%	3%	.	.	.	.	.	.	.	.
CCOc1ccc2nc(SCC(=O)NCc3ccc(OC)c(OC)c3)[nH]c2c1	8%	-5%	-3%	33%	8%	-19%	.	.	.	.	.
Cc1ccc(C)n1-c1cccc(-c2nn[nH]n2)c1	.	.	.	.	.	.	.	?	.	.	.
COc1cccc2c1C(=O)c1c(O)c3c(c(O)c1C2=O)C[C@@](O)(C(=O)CO)C[C@@H]3OC1CC(N)C(O)C(C)O1 (stereo partly specified)	6.3µM*	11µM*!	35µM*	.	3µM*	5µM*	17*	60*	17µM*	96%	27µM*	Pol kappa inh-2=9.5*;FEN1 inh-2=34*
O=C(NN1C(=O)/C(=C/C=C/c2ccco2)SC1=S)c1ccccc1O	11µM*	4µM*	1.3µM*	1.1µM*	10µM*	1.1µM*	2.7*	3.4*	3µM*	?	8.6µM*	PGK validate=9.2µM*;FEN1 inh-2=27*
COc1cccc2c1C(=O)c1c(O)c3c(c(O)c1C2=O)CC(O)(C(C)=O)CC3OC1CC(N(C)C)C(O)C(C)O1 (stereo unspecified)	32µM*	?	22µM*	.	18µM*	11µM*	11*	19*	24µM*	240%	24µM*	Pol kappa inh-2=24*;FEN1 inh-2=38*
COc1ccc2noc3c2c1C(=O)c1ccccc1-3	?	?	?	.	?	?	?	.	.	.	.	FEN1 inh-2=?
O=C1CC(c2ccco2)CC(O)=C1C=Nc1cc(Cl)ccc1O (stereo unspecified)	-19%	?	?	20µM*	?	35µM*	42*	30*	22µM*	-20%	7.6µM*
COc1ccc(C(=O)O/N=C(\N)c2ccc(Br)cc2)cc1	20%	-5%	95%	-2%	-2%	-8%	.	.	.	.	.
COC(=O)c1ccc(C(c2c(C)[nH][nH]c2=O)c2c(C)[nH][nH]c2=O)cc1	12%	4%	-13%	31%	3%	-15%	.	.	.	.	.
COc1ccc(C)cc1-n1nnnc1SC/C(O)=C(\C#N)c1nc2ccccc2[nH]1	1%	?	?	?	-14%	?	.	.	.	.	.
CCN(CC)/[N+]([O-])=N/Oc1ccc([N+](=O)[O-])cc1[N+](=O)[O-]	-19%	-10%	-26%	.	.	.	.	.	.	.	.
CCN(CC)CCCNc1nc(-c2ccccc2)nc2ccccc12	-24%	3%	13%	?	-1%	-13%	.	.	.	.	.
CNc1c(Cl)cc(/C=C2\C=Cc3ccccc32)cc1Cl	-2%	-12%	4%	.	.	.	.	.	.	.	.
O=C(CCSCCC(=O)NCc1ccco1)NCc1ccco1	7%	?	-69%	22µM*	13µM*	11µM*	34*	27*	22µM*	-13%	17µM*
CCCc1c(C)[nH]c2ccc(C(=O)O)cc2c1=S	45µM*	32µM*	6.3µM*	?	25µM*	3.2µM*	17*	5.4*	.	.	.	FEN1 inh-2=43*
O=C(CSc1ncccn1)N1CCCc2ccccc21	5%	-6%	113%	15%	10%	-21%	.	.	.	.	.
O=C1NN(c2ccc(Cl)c(Cl)c2)C(=O)/C1=C/c1ccc(-c2ccccc2C(=O)O)o1	?	40µM*	5µM*	32µM*	32µM*	20µM*	19*	30*	19µM*	-17%	-23%	Pol kappa inh-2=17*
C[N+]1(C)CC[C@@H](OC(=O)[C@@](O)(c2ccccc2)C2CCCC2)C1	.	-5%[12 µM]	.	.	.	.	.	.	.	.	.
CCc1ccc(CNC(=O)C(CC)n2ccc3cc(S(=O)(=O)N4CCCCC4)ccc32)cc1 (stereo unspecified)	12%	7%	41%	-3%	.	-22%	.	.	.	.	.
COc1ccc2nc(C)cc(SCC(=O)N/N=C/c3ccc(O)c(O)c3)c2c1	?	28µM*	16µM*	2.2µM*	14µM*	4.5µM*	?	24*	4.8µM*	?	6.1µM*
CCc1cc(C(=O)N=Nc2c(O)[nH]c3ccc([N+](=O)[O-])cc23)c2ccccc2n1	?	?	?	32µM*	?	50µM*	?	76*	19µM*	15µM*	17µM*

Compound activity deposited in PubChem by National Center for Advancing Translational Sciences (NCATS).
